According to ChEMBL document CHEMBL3988442, “University of Dundee, Small-Polar-MMV Screening Library” (2021):
For some assays here: Results with a measured potency or affinity are listed apart.

Assays:
Parameters in all cases: scale not given: direction of the effect not stated beside the values
[1] = biological target: Protein translocase subunit SecA (Escherichia coli (strain K12)) (UniProt P10408); assay: Assay to Identify E. coli SecA ATPase Inhibitors; assay type: functional; conditions: 30 µM
[2] = biological target: T1, Ubiquitin-activating enzyme e1, putative (Leishmania donovani (strain BPK282A1)) (UniProt E9BSI1); assay: Leishmania donovani Ubiquitin Activating Enzyme (LdE1); assay type: functional; conditions: 30 µM
T1 sequence (whole entry): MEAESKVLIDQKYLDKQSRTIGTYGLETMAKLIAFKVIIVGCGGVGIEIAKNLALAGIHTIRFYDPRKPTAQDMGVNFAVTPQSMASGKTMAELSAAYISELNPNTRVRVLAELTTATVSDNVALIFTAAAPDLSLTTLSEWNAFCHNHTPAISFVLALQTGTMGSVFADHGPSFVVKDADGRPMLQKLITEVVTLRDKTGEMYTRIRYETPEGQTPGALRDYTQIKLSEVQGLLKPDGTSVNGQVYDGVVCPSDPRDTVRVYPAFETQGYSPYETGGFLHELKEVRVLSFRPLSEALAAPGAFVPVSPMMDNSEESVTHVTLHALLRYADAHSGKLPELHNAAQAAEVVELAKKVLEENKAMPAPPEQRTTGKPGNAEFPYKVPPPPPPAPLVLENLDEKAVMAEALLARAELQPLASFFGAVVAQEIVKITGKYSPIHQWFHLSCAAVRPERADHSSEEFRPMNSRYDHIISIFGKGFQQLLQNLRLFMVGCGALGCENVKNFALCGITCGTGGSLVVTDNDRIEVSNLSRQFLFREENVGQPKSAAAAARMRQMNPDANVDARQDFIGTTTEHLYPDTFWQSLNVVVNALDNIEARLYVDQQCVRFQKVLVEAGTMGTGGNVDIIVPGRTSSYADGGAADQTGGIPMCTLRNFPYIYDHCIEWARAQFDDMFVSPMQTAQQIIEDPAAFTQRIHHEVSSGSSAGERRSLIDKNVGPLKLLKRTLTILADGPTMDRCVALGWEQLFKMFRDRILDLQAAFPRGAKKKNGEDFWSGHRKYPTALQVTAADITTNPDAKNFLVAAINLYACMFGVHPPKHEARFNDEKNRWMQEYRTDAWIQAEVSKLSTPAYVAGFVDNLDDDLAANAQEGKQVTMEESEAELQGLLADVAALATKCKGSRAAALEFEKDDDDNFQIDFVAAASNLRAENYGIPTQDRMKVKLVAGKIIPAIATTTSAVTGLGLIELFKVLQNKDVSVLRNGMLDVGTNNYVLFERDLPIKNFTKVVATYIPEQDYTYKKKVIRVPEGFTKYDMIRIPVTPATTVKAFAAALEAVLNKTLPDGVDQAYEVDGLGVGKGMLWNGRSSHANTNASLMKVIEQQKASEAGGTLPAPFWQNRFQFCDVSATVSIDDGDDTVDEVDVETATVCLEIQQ

[3] = biological target: AMP-activated protein kinase, AMPK (Homo sapiens) (UniProt P54646+O43741+P54619+Q9UGJ0+Q9Y478+Q13131+Q9UGI9); assay: AMP-dependent Kinase enzyme assay. An in vitro enzyme assay that detects ADP turnover that is directly proportional to AMPK activity. This uses naive AMPK that is activated during the assay with MK-8722; assay type: functional; conditions: 30 µM
[4] = biological target: Sialic acid-binding Ig-like lectin 9 (Homo sapiens) (UniProt Q9Y336); assay: Hs-Siglec9 ALPHAscreen SOP 20170721; conditions: 10 µM
Trypanosoma cruzi = assay: Trypanosoma cruzi phosphomannomutase and mannose-1-phosphate guanylyltransferase assay; assay type: functional; conditions: 10 µM
[5] = biological target: T2, Arginase-2, mitochondrial (Homo sapiens) (UniProt P78540); assay: in vitro enzyme assay to detect the production of urea directly proportional to the activity of Arginase II; assay type: functional; conditions: 33.3 µM; note: in the data most compounds retested in dose-response had high values
T2 sequence (whole entry): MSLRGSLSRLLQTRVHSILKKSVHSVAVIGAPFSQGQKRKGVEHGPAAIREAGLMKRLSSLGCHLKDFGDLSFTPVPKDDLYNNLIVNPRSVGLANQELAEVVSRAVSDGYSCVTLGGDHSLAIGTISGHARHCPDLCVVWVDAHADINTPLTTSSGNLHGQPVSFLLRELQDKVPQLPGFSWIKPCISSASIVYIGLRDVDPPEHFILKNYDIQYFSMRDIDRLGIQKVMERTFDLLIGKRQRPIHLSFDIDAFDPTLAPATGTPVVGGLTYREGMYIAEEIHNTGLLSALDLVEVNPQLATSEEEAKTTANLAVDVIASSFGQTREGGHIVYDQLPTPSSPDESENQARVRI

[6] = biological target: T3, Proteasome subunit beta (Trypanosoma cruzi) (UniProt O96673); assay: Trypanosoma cruzi proteasome chymotrypsin-like activity (TcProtChymo) assay.; note: in the data most compounds retested in dose-response had high values; assay type: functional; conditions: 9.37 µM
T3 sequence (whole entry): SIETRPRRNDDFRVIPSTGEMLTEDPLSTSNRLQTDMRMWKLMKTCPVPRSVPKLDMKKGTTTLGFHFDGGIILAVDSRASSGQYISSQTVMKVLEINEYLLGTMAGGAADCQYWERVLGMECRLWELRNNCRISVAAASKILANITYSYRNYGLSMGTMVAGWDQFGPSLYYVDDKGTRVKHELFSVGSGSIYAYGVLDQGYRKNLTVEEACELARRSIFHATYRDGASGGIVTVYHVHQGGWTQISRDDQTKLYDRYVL

Homo sapiens = organism: Homo sapiens; assay: To identify inhibition of the IFN signalling (Jak-Stat) pathway via expression of an eGFP reporter gene under the control of an IFN-stimulated response element (ISRE) containing MxA promoter.; assay type: functional; conditions: 30 µM
[7] = biological target: T4, Tyrosyl-tRNA synthetase, putative (Trypanosoma cruzi (strain CL Brener)) (UniProt Q4DSP6); assay: Trypanosoma cruzi tyrosyl tRNA synthetase (TcYRS) _High Tyrosine SOP; assay type: functional; conditions: 30 µM; note: in the data most compounds retested in dose-response had high values
T4 sequence (whole entry): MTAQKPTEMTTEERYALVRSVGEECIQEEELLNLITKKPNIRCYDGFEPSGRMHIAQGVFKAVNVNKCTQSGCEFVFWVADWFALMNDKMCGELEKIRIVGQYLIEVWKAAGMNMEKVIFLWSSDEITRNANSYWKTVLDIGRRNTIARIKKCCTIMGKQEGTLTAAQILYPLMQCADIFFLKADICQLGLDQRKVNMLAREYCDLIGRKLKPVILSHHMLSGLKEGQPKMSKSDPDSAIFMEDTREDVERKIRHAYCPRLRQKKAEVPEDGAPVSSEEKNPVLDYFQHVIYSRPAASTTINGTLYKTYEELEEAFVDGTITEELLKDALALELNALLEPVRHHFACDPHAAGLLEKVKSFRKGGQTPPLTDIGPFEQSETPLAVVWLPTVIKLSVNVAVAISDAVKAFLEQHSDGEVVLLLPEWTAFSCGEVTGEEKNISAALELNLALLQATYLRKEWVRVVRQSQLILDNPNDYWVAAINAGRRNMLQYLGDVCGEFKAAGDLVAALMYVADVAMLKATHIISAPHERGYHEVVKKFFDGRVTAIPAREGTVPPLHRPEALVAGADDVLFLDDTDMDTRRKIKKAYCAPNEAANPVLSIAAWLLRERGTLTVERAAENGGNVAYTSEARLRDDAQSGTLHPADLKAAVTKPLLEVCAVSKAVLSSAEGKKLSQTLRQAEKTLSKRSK

[8] = biological target: T4, Tyrosyl-tRNA synthetase, putative (Trypanosoma cruzi (strain CL Brener)); assay: Trypanosoma cruzi tyrosyl tRNA synthetase (TcYRS) SOP; assay type: functional; conditions: 30 µM
[9] = biological target: Chromo domain-containing protein 1 (Saccharomyces cerevisiae (strain ATCC 204508 / S288c) (Baker's yeast)) (UniProt P32657); assay: ScCHD-1 Enzyme Inhibition Assay; assay type: functional; conditions: 30 µM; note: in the data most compounds retested in dose-response had high values
Sequence of Chromo domain-containing protein 1 (Saccharomyces cerevisiae (strain ATCC 204508 / S288c) (Baker's yeast)) (P32657 whole entry, the tested form may be a part): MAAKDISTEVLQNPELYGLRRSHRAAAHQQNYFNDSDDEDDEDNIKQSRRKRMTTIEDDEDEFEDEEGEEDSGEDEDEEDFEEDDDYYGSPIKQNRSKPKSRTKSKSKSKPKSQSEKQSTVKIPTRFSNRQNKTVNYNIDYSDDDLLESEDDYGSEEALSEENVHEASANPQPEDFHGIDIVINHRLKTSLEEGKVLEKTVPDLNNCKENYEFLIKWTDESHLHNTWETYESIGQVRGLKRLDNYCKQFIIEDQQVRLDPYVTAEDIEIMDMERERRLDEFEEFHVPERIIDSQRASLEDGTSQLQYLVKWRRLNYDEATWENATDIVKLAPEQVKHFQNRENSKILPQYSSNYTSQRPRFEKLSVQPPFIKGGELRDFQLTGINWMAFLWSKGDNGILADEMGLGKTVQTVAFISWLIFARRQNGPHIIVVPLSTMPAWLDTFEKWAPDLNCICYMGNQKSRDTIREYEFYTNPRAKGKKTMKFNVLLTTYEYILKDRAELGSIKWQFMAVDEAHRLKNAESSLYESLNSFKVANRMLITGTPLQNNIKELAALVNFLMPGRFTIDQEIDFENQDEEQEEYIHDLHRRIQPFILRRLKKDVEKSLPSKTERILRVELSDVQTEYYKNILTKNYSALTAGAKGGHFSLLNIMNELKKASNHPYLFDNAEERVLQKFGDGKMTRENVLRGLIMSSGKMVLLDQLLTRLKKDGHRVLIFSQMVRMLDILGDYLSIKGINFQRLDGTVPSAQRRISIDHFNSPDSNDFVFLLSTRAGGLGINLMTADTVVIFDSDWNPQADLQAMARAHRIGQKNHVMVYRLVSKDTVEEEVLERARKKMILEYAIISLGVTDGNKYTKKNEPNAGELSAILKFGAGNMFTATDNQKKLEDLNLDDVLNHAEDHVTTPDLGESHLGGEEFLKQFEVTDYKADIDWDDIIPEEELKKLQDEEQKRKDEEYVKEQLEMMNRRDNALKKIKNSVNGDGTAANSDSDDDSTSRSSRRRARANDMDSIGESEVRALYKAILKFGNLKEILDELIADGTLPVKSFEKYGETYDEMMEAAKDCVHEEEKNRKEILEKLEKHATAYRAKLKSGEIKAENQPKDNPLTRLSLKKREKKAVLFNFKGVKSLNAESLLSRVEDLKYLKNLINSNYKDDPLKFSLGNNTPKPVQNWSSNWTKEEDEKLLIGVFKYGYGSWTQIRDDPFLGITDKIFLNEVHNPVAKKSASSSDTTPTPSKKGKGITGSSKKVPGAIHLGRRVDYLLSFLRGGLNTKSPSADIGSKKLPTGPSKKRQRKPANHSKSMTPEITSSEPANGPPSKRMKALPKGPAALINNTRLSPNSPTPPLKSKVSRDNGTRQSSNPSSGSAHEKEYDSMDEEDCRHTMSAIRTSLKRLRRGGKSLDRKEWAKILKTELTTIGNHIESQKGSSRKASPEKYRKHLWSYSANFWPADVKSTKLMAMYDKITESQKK

Sequence of Sialic acid-binding Ig-like lectin 9 (Homo sapiens) (Q9Y336 whole entry): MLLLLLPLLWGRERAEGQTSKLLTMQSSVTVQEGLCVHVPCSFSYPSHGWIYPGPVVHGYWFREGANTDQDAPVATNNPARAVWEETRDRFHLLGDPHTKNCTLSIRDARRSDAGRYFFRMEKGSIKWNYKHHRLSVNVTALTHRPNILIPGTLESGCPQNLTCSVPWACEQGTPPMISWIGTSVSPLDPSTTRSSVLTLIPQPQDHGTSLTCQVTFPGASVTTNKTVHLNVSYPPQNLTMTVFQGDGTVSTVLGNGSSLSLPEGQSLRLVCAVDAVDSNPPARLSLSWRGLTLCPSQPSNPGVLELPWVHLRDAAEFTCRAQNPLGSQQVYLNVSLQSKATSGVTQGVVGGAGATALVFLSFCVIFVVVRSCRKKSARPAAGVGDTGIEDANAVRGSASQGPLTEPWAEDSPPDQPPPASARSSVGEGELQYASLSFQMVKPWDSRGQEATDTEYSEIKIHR
Sequence of Protein translocase subunit SecA (Escherichia coli (strain K12)) (P10408 whole entry): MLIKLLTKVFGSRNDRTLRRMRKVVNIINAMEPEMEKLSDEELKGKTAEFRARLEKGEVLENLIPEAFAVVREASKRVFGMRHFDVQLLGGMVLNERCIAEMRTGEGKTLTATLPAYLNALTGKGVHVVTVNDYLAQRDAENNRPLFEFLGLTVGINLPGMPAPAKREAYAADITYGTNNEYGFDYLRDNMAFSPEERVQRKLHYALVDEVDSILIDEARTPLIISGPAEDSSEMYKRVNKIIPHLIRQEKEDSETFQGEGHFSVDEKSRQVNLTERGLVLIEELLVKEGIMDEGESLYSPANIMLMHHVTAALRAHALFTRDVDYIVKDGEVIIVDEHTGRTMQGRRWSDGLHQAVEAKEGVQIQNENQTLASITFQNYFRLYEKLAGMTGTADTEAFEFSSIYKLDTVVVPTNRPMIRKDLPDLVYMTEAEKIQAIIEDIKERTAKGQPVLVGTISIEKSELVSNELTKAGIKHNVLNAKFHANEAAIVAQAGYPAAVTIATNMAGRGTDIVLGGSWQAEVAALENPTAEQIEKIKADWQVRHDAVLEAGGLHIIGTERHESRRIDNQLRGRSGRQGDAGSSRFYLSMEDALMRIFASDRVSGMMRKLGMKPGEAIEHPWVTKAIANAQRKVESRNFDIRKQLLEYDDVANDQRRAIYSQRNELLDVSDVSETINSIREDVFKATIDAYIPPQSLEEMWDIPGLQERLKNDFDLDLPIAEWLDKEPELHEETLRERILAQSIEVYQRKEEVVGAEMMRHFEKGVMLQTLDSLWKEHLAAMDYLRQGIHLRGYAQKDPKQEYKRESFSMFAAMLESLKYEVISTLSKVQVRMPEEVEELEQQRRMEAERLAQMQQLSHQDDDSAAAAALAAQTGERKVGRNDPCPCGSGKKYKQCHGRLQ

SMILES	Percent Effect [1] [%]	Percent Effect [2] [%]	Percent Effect [3] [%]	Percent Effect [4] [%]	Percent Effect (Trypanosoma cruzi) [%]	Percent Effect [5] [%]	Percent Effect [6] [%]	Percent Effect (Homo sapiens) [%]	Percent Effect [7] [%]	Percent Effect [8] [%]	Percent Effect [9] [%]
Cc1c(NC(=O)NCC(C)N2CCOCC2)cccc1OC(F)F (stereo unspecified)	-4.46	8.11	0.188	0.607	0.391	2.5	8.03	-7.17	14.8	-3.66	-5.4
CC(NC(=O)CSCC#N)c1cccc(NC(=O)c2ccccc2)c1 (stereo unspecified)	-6.35	15.8	-4.8	13.9	4.76	1.08	8.38	12.6	5.42	23.5	-7.99
CCS(=O)(=O)N1CCO[C@H]2[C@H](OCC3CCCC3)CC[C@@H]21	-3.86	5.33	0.773	0.841	5.21	-50.7	7.01	2.31	1.04	15	-5.43
CCCNC(=O)CN1CCC(C(=O)Nc2cnn(CC)c2)CC1	-4.73	18.4	-9.54	-8.7	-5.13	3.24	3.98	7.34	6.4	18.5	-3.68
CC(=O)N1CCn2c(COCc3csc(C)n3)cnc2C1C (stereo unspecified)	-5.84	18.7	-3.96	4.19	4.05	-55.7	9.57	7.41	-10.4	15	-9.91
CN1CC(=O)N(c2cccc(F)c2)CC12CCN(S(C)(=O)=O)C2 (stereo unspecified)	-4.45	10.8	2.57	0.944	-1.07	3.5	18.8	-6.25	4.32	10.3	-1.22
Cc1ccccc1C(=O)CN1C(=O)c2ccccc2CS1(=O)=O	-2.33	-10.8	2.31	-3.21	-5.41	-2.86	12.8	18.7	-25.9	-31.7	14.8
CCOC(CC)C(=O)NCCC(=O)N1CCN(c2ncccn2)CC1 (stereo unspecified)	-2.66	2.63	4.87	5.24	5.94	0	7.19	0.555	3.19	5.2	1.78
Cc1cc(C)c2c(c1)C1(CC(=O)Nc3c1cnn3C(C)C)C(=O)N2 (stereo unspecified)	0.0889	4	4.34	1.54	0.982	-6.16	8.87	21.1	3.17	2.56	-5.39
CN1CCOC(CN(C(=O)Cc2ccccc2F)c2nccs2)C1 (stereo unspecified)	-1.47	0	-3.71	11.3	8.82	-2.03	-0.539	1.86	1.98	6.1	5.97
CCCc1noc(CN2CCCC2c2ccsc2)n1 (stereo unspecified)	-2.78	-10.1	-1.69	-2.76	1.04	-8.37	3.19	11.1	0.493	1.27	6.54
Cn1ccnc1CNC1CCCN(Cc2noc(C3CC3)n2)C1 (stereo unspecified)	-1.62	0	-11.6	4.95	2.9	3.81	13.8	1.96	10.1	17.1	-3.57
Cc1ccc(NC(=O)N2CCOC(C)C2)cc1Cl (stereo unspecified)	-0.48	16.4	-5.38	4.84	2.58	-6.39	26.6	10.5	7.29	21	-3.19
Cn1ccnc1CC1CCCN(C(=O)Nc2cccn(C)c2=O)C1 (stereo unspecified)	-3.36	5.41	-17.1	6.3	2.93	27.9	12.9	4.41	8.91	13.4	-5.06
CS(=O)(=O)CCC(=O)NC1(c2cccc(Br)c2)CC1	-2.11	13.5	-4.94	18.2	6.37	1.43	15	-3.85	3.7	12.2	-3.61
Cc1nc(C2CCCN2Cc2nc(C)c(C)o2)no1 (stereo unspecified)	-2.9	16.2	-2.94	-1.49	-1.95	1.29	4.49	-3.4	13.9	25.6	-5.47
